Experimental data published in the supplement of paper PMC8285479.
Structures can show the parent of a compound that is named as a salt. ± gives the standard deviation of the averaged measurements. The full ranking holds about 1,900 compounds; the median of “normalised cell viability (NPI; 0 = phenylarsine oxide control, 1 = DMSO control)” is about 1, and the lowest 2% start at about 0.039. This excerpt belongs to a sample that is enriched for the lowest values.

System: NCI-H1944
Test: normalised cell viability (NPI; 0 = phenylarsine oxide control, 1 = DMSO control) (fraction of DMSO control); NCI-H1944 is a non-small cell lung cancer line; higher = more viable cells (less compound toxicity)
Conditions: 6 days
[1] = glucocorticoid arm: hydrocortisone 2.75 uM co-treatment, compound 1 µM
[2] = glucocorticoid arm: hydrocortisone 2.75 uM co-treatment, compound 5 µM
[3] = glucocorticoid arm: hydrocortisone 2.75 uM pre-treated 2 days and continued, compound 1 µM
[4] = glucocorticoid arm: hydrocortisone 2.75 uM pre-treated 2 days and continued, compound 5 µM
[5] = glucocorticoid arm: vehicle, compound 1 µM
[6] = glucocorticoid arm: vehicle, compound 5 µM
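Further: CTB read-out in 384-well plates, triplicate wells, NPI normalised per plate against 1 µM phenylarsine oxide (0) and 0.1% DMSO (1) controls.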

Question: What does the source list for `Cc1c(F)ccc(C(=O)Nc2cc([N+](=O)[O-])ccc2N2CCN(C)CC2)c1Cl`?
Answer: normalised cell viability [1]: 1.03 ± 0.011; normalised cell viability [2]: 0.987 ± 0.02; normalised cell viability [3]: 1.027 ± 0.0058; normalised cell viability [4]: 1 ± 0.013; normalised cell viability [5]: 0.9957 ± 0.0075; normalised cell viability [6]: 0.9963 ± 0.0047

Question: How did the normalised cell viability [1] turn out when `O=C(O)[C@H]1NCCC[C@H]1C(=O)O` (relative stereo) [cis-Piperidine-2,3-dicarboxylic acid] was run?
Answer: 1 ± 0.016

Question: What about the normalised cell viability [2] of the same compound?
Answer: 1 ± 0.022

Question: What about the normalised cell viability [3] of the same compound?
Answer: 1 ± 0.018

Question: And the normalised cell viability [4]?
Answer: 0.973 ± 0.0087

Question: What about the normalised cell viability [5] of the same compound?
Answer: 0.987 ± 0.0092

Question: And the normalised cell viability [6]?
Answer: 0.9887 ± 0.005

Question: Which normalised cell viability [1] does the source give for `CSC(=N)NCCC[C@H](N)C(=O)O` [S-Methyl-L-thiocitrulline acetate] here?
Answer: 1.003 ± 0.0058

Question: And the normalised cell viability [2]?
Answer: 0.984 ± 0.028

Question: And the normalised cell viability [3]?
Answer: 1.01 ± 0.01

Question: And the normalised cell viability [4]?
Answer: 0.989 ± 0.018

Question: And the normalised cell viability [5]?
Answer: 0.9847 ± 0.0051

Question: And the normalised cell viability [6]?
Answer: 0.994 ± 0.014

Question: Which results are given for `Nc1ccn([C@@H]2O[C@H](CO)[C@@H](O)C2(F)F)c(=O)n1` [Gemcitabine hydrochloride; Gemcitabine HCl]?
Answer: normalised cell viability [1]: 0.202 ± 0.0062; normalised cell viability [2]: 1.04 ± 0.015; normalised cell viability [3]: 0.422 ± 0.044; normalised cell viability [4]: 1.03; normalised cell viability [5]: 0.0536 ± 0.0027; normalised cell viability [6]: 1.013 ± 0.0058

Question: How did the normalised cell viability [1] turn out when `Nc1ccn([C@@H]2O[C@H](CO)[C@@H](O)[C@@H]2O)c(=O)n1` [Cytosine-1-beta-D-arabinofuranoside hydrochloride] was run?
Answer: 0.352 ± 0.026

Question: And the normalised cell viability [2]?
Answer: 0.163 ± 0.022

Question: And the normalised cell viability [3]?
Answer: 1.03 ± 0.017

Question: And the normalised cell viability [4]?
Answer: 0.802 ± 0.22

Question: And the normalised cell viability [5]?
Answer: 0.0913 ± 0.011

Question: And the normalised cell viability [6]?
Answer: 0.0638 ± 0.0066

Question: Which normalised cell viability [1] does the source give for `Nc1ccn([C@@H]2O[C@H](CO)[C@@H](O)[C@@H]2O)c(=O)n1` here?
Answer: 0.178 ± 0.001

Question: And the normalised cell viability [2]?
Answer: 0.115 ± 0.0035

Question: And the normalised cell viability [3]?
Answer: 0.91 ± 0.011

Question: What about the normalised cell viability [4] of the same compound?
Answer: 0.31 ± 0.04

Question: What about the normalised cell viability [5] of the same compound?
Answer: 0.0325 ± 0.0032

Question: What about the normalised cell viability [6] of the same compound?
Answer: 0.0276 ± 0.0059

Question: How did the normalised cell viability [1] turn out when `Nc1ncn([C@@H]2O[C@H](CO)[C@@H](O)[C@H]2O)c(=O)n1` [Azacitidine; 5-azacytidine] was run?
Answer: 1.04 ± 0.026

Question: What about the normalised cell viability [2] of the same compound?
Answer: 1.11 ± 0.015

Question: And the normalised cell viability [3]?
Answer: 1.04 ± 0.01

Question: And the normalised cell viability [4]?
Answer: 1.1 ± 0.021

Question: What about the normalised cell viability [5] of the same compound?
Answer: 0.98 ± 0.017

Question: And the normalised cell viability [6]?
Answer: 0.766 ± 0.025

Question: Which results are given for `Nc1ncn([C@@H]2O[C@H](CO)[C@@H](O)[C@H]2O)c(=O)n1` [Azacitidine]?
Answer: normalised cell viability [1]: 1.03; normalised cell viability [2]: 1.11 ± 0.025; normalised cell viability [3]: 1 ± 0.037; normalised cell viability [4]: 0.952 ± 0.24; normalised cell viability [5]: 0.976 ± 0.011; normalised cell viability [6]: 0.903 ± 0.017

Question: How did the normalised cell viability [1] turn out when `Nc1ncn([C@@H]2O[C@H](CO)[C@@H](O)[C@H]2O)c(=O)n1` [5-azacytidine] was run?
Answer: 1.006 ± 0.0063

Question: What about the normalised cell viability [2] of the same compound?
Answer: 1.03

Question: And the normalised cell viability [3]?
Answer: 1.01 ± 0.018

Question: What about the normalised cell viability [4] of the same compound?
Answer: 1.08 ± 0.014

Question: And the normalised cell viability [5]?
Answer: 0.972 ± 0.015

Question: What about the normalised cell viability [6] of the same compound?
Answer: 0.8937 ± 0.006

Question: Which results are given for `CN1CCN(C2Cc3ccccc3Sc3ccc(Cl)cc32)CC1` (racemic) [(±)-Octoclothepin maleate]?
Answer: normalised cell viability [1]: 1.01 ± 0.011; normalised cell viability [2]: 0.9477 ± 0.0045; normalised cell viability [3]: 1.01 ± 0.015; normalised cell viability [4]: 1.05 ± 0.087; normalised cell viability [5]: 1 ± 0.0095; normalised cell viability [6]: 1 ± 0.011

Question: What does the source list for `[N-]=[N+]=Nc1ccc(C(=O)CSC[C@H](NC(=O)CC[C@H](N)C(=O)O)C(=O)NCC(=O)O)cc1` [S-(p-Azidophenacyl)glutathione]?
Answer: normalised cell viability [1]: 1.017 ± 0.0058; normalised cell viability [2]: 0.814 ± 0.0099; normalised cell viability [3]: 0.9947 ± 0.0067; normalised cell viability [4]: 1 ± 0.021; normalised cell viability [5]: 0.988 ± 0.014; normalised cell viability [6]: 0.517 ± 0.38

Question: Which results are given for `COCC[n+]1c2c(n(Cc3cnccn3)c1C)C(=O)c1ccccc1C2=O`?
Answer: normalised cell viability [1]: 0.00685 ± 0.0014; normalised cell viability [2]: 0.00188 ± 0.0012; normalised cell viability [3]: 0.00552 ± 0.0012; normalised cell viability [4]: 0.0024 ± 0.00039; normalised cell viability [5]: 0.00736 ± 0.00083; normalised cell viability [6]: 0.00199 ± 0.00048

Question: Which results are given for `OC[C@H]1O[C@@H](n2cnc3c(Nc4ccccc4)ncnc32)[C@H](O)[C@@H]1O` [N6-Phenyladenosine]?
Answer: normalised cell viability [1]: 1 ± 0.014; normalised cell viability [2]: 1.01 ± 0.011; normalised cell viability [3]: 1.02 ± 0.022; normalised cell viability [4]: 1.013 ± 0.0058; normalised cell viability [5]: 1.01 ± 0.01; normalised cell viability [6]: 1.002 ± 0.0076

Question: How did the normalised cell viability [1] turn out when `COc1[nH]c2ccc(F)cc2c1C(=O)OCC1CCN(CCNS(C)(=O)=O)CC1.NS(=O)(=O)O` was run?
Answer: 1.023 ± 0.0058

Question: And the normalised cell viability [2]?
Answer: 0.955 ± 0.011

Question: And the normalised cell viability [3]?
Answer: 1.017 ± 0.0058

Question: And the normalised cell viability [4]?
Answer: 0.989 ± 0.021

Question: What about the normalised cell viability [5] of the same compound?
Answer: 0.9993 ± 0.0011

Question: And the normalised cell viability [6]?
Answer: 1.007 ± 0.0058

Question: Which normalised cell viability [1] does the source give for `O=C(/C=C/c1ccc(CN(CCO)CCc2c[nH]c3ccccc23)cc1)NO` [LAQ824 (Dacinostat)] here?
Answer: 0.00706 ± 0.0016

Question: What about the normalised cell viability [2] of the same compound?
Answer: -0.000483 ± 0.0039

Question: What about the normalised cell viability [3] of the same compound?
Answer: 0.0151 ± 0.00085

Question: What about the normalised cell viability [4] of the same compound?
Answer: 0.00158 ± 0.00078

Question: What about the normalised cell viability [5] of the same compound?
Answer: 0.0063 ± 0.00096

Question: And the normalised cell viability [6]?
Answer: -0.000399 ± 0.00047

Question: `N[C@@H](Cc1c[nH]c2ccccc12)C(=O)O` [L-Tryptophan] was tested. Which normalised cell viability [1] did it give?
Answer: 1.01

Question: What about the normalised cell viability [2] of the same compound?
Answer: 1.027 ± 0.0058

Question: And the normalised cell viability [3]?
Answer: 1.03 ± 0.032

Question: What about the normalised cell viability [4] of the same compound?
Answer: 1.033 ± 0.0058

Question: What about the normalised cell viability [5] of the same compound?
Answer: 0.999 ± 0.001

Question: And the normalised cell viability [6]?
Answer: 1.003 ± 0.0058

Question: Which results are given for `CN(C)Cc1ccc(S(=O)(=O)n2ccc(/C=C/C(=O)NO)c2)cc1` [Resminostat]?
Answer: normalised cell viability [1]: 0.941 ± 0.011; normalised cell viability [2]: 0.92 ± 0.018; normalised cell viability [3]: 0.961 ± 0.011; normalised cell viability [4]: 1.023 ± 0.0058; normalised cell viability [5]: 1.001 ± 0.0081; normalised cell viability [6]: 0.214 ± 0.026

Question: Which normalised cell viability [1] does the source give for `Ic1ccc(N2CCN(Cc3c[nH]c4ncccc34)CC2)cc1` [L-750,667 trihydrochloride] here?
Answer: 0.969 ± 0.003

Question: And the normalised cell viability [2]?
Answer: 0.883 ± 0.014

Question: What about the normalised cell viability [3] of the same compound?
Answer: 0.99 ± 0.0044

Question: And the normalised cell viability [4]?
Answer: 0.999 ± 0.087

Question: What about the normalised cell viability [5] of the same compound?
Answer: 0.988 ± 0.011

Question: What about the normalised cell viability [6] of the same compound?
Answer: 0.998 ± 0.019

Question: What does the source list for `CC1CCN=C(N)S1` (racemic) [(±)-AMT hydrochloride]?
Answer: normalised cell viability [1]: 0.982 ± 0.015; normalised cell viability [2]: 0.968 ± 0.015; normalised cell viability [3]: 0.9923 ± 0.0067; normalised cell viability [4]: 0.975 ± 0.0071; normalised cell viability [5]: 0.9907 ± 0.0095; normalised cell viability [6]: 0.9677 ± 0.0046

Question: How did the normalised cell viability [1] turn out when `OCc1ccc(-c2ccc(-c3ccc(CO)s3)o2)s1` was run?
Answer: 0.979 ± 0.0061

Question: What about the normalised cell viability [2] of the same compound?
Answer: 0.0751 ± 0.0071

Question: And the normalised cell viability [3]?
Answer: 1.017 ± 0.0058

Question: And the normalised cell viability [4]?
Answer: 0.358 ± 0.022

Question: And the normalised cell viability [5]?
Answer: 0.621 ± 0.045

Question: And the normalised cell viability [6]?
Answer: 0.0128 ± 0.0026

Question: Which normalised cell viability [1] does the source give for `CCc1ccc(/C=C2/SC(=S)NC2=O)cc1` here?
Answer: 1.01 ± 0.017

Question: What about the normalised cell viability [2] of the same compound?
Answer: 1.06 ± 0.011

Question: What about the normalised cell viability [3] of the same compound?
Answer: 1.04

Question: And the normalised cell viability [4]?
Answer: 1.04 ± 0.021

Question: What about the normalised cell viability [5] of the same compound?
Answer: 1.007 ± 0.0058

Question: What about the normalised cell viability [6] of the same compound?
Answer: 1.013 ± 0.0058

Question: `COC(=O)C(N)Cc1ccc(Cl)cc1` (racemic) [DL-p-Chlorophenylalanine methyl ester hydrochloride] was tested. Which normalised cell viability [1] did it give?
Answer: 1.02 ± 0.01

Question: And the normalised cell viability [2]?
Answer: 1.02 ± 0.015

Question: What about the normalised cell viability [3] of the same compound?
Answer: 1.017 ± 0.0058

Question: And the normalised cell viability [4]?
Answer: 1.02 ± 0.014

Question: What about the normalised cell viability [5] of the same compound?
Answer: 1.006 ± 0.0069

Question: And the normalised cell viability [6]?
Answer: 1.017 ± 0.0058

Question: How did the normalised cell viability [1] turn out when `NC[C@@H]1O[C@H](C23CC4CC(CC(C4)C2)C3)Cc2c1ccc(O)c2O` was run?
Answer: 1.01 ± 0.012

Question: What about the normalised cell viability [2] of the same compound?
Answer: 0.0562 ± 0.02

Question: And the normalised cell viability [3]?
Answer: 1.01 ± 0.011

Question: What about the normalised cell viability [4] of the same compound?
Answer: 0.996 ± 0.077

Question: And the normalised cell viability [5]?
Answer: 1.01 ± 0.011

Question: What about the normalised cell viability [6] of the same compound?
Answer: 0.0119 ± 0.0027

Question: For `CCCCCCCCCCCCCCCC(=O)OC(CC(=O)O)C[N+](C)(C)C` (racemic) [Palmitoyl-DL-Carnitine chloride], which normalised cell viability [1] is on record?
Answer: 1.02 ± 0.011

Question: And the normalised cell viability [2]?
Answer: 0.975 ± 0.014

Question: What about the normalised cell viability [3] of the same compound?
Answer: 1.013 ± 0.0058

Question: And the normalised cell viability [4]?
Answer: 0.863 ± 0.28

Question: What about the normalised cell viability [5] of the same compound?
Answer: 1.007 ± 0.0058

Question: And the normalised cell viability [6]?
Answer: 1.02 ± 0.02
